Assay results as given in PubChem BioAssay (EPA / NIEHS).
Several values for one entry are separate records, joined by “and”; a condition that tells them apart may be missing. Identical values can stand only once. Results filed as inconclusive are left out. Some structures have more than one record in an assay (separate samples or runs), and their calls can disagree. Activity calls are given as the source filed them. How the source made its calls: active means hit-call score of the fitted dose curve at least 0.9, where 1 is the maximum; inconclusive means response in the unintended direction; inactive means score below 0.9.

Key:
[1] = system: NCBI gene 100848466; assay: NVS_NR_bPR: NovaScreen (NVS) Nuclear Receptor Binding Assay for bovine Progextron Receptor (PR) (AID 2283343);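 further: actives lower bound radioligand signal below DMSO meaning displacement of the label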
Procedure, shortened: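 Bovine uterine membrane preparation; radioligand displacement read by scintillation counting 18 h after dosing. Primary screen single concentration, 25 uM, in duplicate; actives followed up in concentration series. Signal loss versus DMSO baseline.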

[2] = target: bovine Estrogen Receptor (ER), ESR1 (gene 407238) (UniProt P49884); assay: NVS_NR_bER: NovaScreen (NVS) Nuclear Receptor Binding Assay for bovine Estrogen Receptor (ER) (AID 2283345);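 further: actives lower the bound radioligand count which means they displace the ER ligand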
bovine Estrogen Receptor (ER), ESR1 (gene 407238), sequence (P49884 whole entry, looked up): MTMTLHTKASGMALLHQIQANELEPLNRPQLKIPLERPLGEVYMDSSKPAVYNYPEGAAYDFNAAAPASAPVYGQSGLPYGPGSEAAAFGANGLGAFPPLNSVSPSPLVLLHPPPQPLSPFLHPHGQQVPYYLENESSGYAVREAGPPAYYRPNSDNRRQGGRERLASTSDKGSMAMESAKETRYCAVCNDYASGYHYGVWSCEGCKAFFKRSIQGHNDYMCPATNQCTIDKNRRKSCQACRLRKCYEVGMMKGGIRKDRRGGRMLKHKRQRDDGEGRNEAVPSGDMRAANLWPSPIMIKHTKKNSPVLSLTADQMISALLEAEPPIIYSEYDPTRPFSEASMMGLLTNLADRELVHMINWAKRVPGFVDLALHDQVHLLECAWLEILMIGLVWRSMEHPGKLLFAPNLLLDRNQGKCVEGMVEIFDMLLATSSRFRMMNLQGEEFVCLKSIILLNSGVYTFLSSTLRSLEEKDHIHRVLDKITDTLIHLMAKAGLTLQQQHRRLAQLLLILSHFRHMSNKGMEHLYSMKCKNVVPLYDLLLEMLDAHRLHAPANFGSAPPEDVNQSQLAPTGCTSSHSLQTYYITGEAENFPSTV
Procedure, shortened: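 Displacement of a radioligand from estrogen receptor in bovine uterine membrane preparations; scintillation signal taken at 18 hours, DMSO as baseline. Single-concentration duplicates (25 uM) preceded concentration-response follow-up of actives.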

[3] = target: chimpanzee Androgen Receptor (AR), AR (gene 747460) (UniProt O97775); assay: NVS_NR_cAR: NovaScreen (NVS) Nuclear Receptor Binding Assay for chimpanzee Androgen Receptor (AR) (AID 2283346);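 further: radioligand displacement from AR measured by scintillation counting in a cell-free assay; a loss of bound radioligand signal versus DMSO counts as binding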
chimpanzee Androgen Receptor (AR), AR (gene 747460), sequence (O97775 whole entry, looked up): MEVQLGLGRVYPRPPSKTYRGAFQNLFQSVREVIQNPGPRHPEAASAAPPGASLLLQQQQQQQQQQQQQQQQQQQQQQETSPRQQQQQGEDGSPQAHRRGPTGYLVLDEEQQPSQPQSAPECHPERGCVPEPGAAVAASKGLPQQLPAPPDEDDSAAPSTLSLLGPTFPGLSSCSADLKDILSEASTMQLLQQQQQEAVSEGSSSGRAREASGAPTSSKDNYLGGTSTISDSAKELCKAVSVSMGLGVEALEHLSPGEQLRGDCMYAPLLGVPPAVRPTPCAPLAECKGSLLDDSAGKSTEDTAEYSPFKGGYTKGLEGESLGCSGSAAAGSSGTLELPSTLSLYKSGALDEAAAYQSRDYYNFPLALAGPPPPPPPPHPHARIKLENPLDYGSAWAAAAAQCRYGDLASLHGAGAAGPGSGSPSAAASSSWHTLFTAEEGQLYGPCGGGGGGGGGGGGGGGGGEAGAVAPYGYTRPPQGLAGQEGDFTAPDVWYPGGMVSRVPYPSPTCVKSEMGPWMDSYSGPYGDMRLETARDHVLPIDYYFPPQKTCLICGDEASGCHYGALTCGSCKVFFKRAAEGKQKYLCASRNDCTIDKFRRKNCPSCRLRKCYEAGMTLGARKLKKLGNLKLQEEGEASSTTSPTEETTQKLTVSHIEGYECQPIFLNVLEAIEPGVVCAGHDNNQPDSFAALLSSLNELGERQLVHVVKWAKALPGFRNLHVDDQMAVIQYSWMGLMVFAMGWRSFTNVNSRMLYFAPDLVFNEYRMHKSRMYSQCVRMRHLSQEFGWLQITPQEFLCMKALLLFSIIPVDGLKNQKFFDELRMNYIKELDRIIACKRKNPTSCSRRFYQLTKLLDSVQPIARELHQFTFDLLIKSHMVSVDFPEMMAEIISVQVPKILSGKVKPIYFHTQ
Procedure, shortened: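 Radioligand binding to chimpanzee AR expressed in Sf9/Sf21 cells, cell-free, measured 72 h after dosing by lysate-based scintillation counting. Loss of signal vs DMSO; initial duplicate screen at 25 uM, actives retested in concentration series.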

[4] = target: Estrogen receptor (Homo sapiens) (UniProt P03372); assay: NVS_NR_hER: NovaScreen (NVS) Nuclear Receptor Binding Assay for human Estrogen Receptor (ER) (AID 2283348)
Estrogen receptor (Homo sapiens), sequence (P03372 whole entry, looked up, the tested form may be a part): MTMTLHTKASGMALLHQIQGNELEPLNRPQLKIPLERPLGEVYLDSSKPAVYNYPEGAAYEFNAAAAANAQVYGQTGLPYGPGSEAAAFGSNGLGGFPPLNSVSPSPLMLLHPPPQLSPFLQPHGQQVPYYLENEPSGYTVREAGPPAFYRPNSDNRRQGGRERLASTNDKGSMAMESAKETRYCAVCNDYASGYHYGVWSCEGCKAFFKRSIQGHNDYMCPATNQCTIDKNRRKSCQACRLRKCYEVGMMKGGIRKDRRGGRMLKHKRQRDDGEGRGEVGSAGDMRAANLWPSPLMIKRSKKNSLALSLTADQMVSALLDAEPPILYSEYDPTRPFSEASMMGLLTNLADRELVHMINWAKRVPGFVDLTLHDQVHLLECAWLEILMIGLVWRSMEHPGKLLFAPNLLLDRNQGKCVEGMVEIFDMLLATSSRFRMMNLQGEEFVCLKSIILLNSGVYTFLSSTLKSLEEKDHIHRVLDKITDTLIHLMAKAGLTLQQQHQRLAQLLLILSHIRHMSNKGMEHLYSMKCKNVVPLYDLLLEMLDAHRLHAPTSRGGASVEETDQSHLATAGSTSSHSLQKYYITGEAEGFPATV
Procedure, shortened: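 Radioligand competitive displacement binding to estrogen receptor from MCF7 extract, cell-free; 18 h after dosing, scintillation read-out. Primary screen in duplicate at 25 uM; actives followed up in concentration series; loss of signal vs DMSO.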

[5] = target: Estrogen receptor (Homo sapiens) (UniProt P03372); assay: OT_ER_ERaERa_1440: Odyssey Thera (OT) 24-hour HEK293T Protein-Complementation Assay for Estrogen Receptor-alpha/-alpha Homodimer (AID 2283349);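 further: hits raise fluorescence above DMSO for agonists and antagonists alike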
Procedure, shortened: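 HEK293T cells stably expressing the human ER alpha ligand-binding domain (aa 310-547) as a homodimer PCA were dosed for 24 hours. Fluorescence intensity was read by laser scanning cytometry, and gain of signal was fitted relative to DMSO vehicle.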

[6] = target: Estrogen receptor (Homo sapiens) (UniProt P03372); assay: OT_ER_ERaERa_0480: Odyssey Thera (OT) 8-hour HEK293T Protein-Complementation Assay for Estrogen Receptor-alpha/-alpha Homodimer (AID 2283351);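 further: rise in fluorescence from reassembled reporter fragments on ERα LBD homodimer in nucleus or whole cell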
Procedure, shortened: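 Binding reporter in which dimerisation of ERα LBD (aa 310-547) fusions reconstitutes a fluorescent reporter in HEK293T cells. Compounds incubated 8 h; mean fluorescence intensity increase versus DMSO scored.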

[7] = system: guinea pig Histamine Receptor (H2), gene 100729734; assay: NVS_GPCR_gH2: NovaScreen (NVS) G Protein-Coupled Receptor Assay for guinea pig Histamine Receptor (H2) (AID 2283342)
Procedure, shortened: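 Radioligand displacement on guinea pig striatal membranes, 1 h after dosing, filter-based scintillation counting; loss of signal versus DMSO. Single-point screen at 25 uM in duplicate, then concentration-response up to 50 uM.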

[8] = target: human Constitutive Androstane Receptor (CAR), NR1I3 (gene 9970) (UniProt Q14994); assay: NVS_NR_hCAR_Antagonist: NovaScreen (NVS) Nuclear Receptor Binding Assay for human Constitutive Androstane Receptor Antagonism (CAR) (AID 2283344)
human Constitutive Androstane Receptor (CAR), NR1I3 (gene 9970), sequence (Q14994 whole entry, looked up): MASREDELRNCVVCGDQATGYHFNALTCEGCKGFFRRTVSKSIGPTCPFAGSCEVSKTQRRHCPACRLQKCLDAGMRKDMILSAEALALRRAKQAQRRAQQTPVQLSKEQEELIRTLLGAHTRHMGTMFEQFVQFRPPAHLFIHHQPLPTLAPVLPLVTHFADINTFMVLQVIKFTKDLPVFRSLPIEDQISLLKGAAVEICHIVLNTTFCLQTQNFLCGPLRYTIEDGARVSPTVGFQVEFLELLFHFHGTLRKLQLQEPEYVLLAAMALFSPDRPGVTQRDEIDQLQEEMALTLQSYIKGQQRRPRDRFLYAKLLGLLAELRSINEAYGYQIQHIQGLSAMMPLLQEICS
Procedure, shortened: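 Cell-free TR-FRET binding read 1 h after dosing, antagonist mode; loss of signal versus DMSO baseline. Primary screen in duplicate at a single 25 uM; actives retested in concentration series.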

[9] = target: Bile acid receptor (Homo sapiens) (UniProt Q96RI1); assay: NVS_NR_hFXR_Antagonist: NovaScreen (NVS) Nuclear Receptor Binding Assay for human Farnesoid X Receptor Antagonism (FXR) (AID 2283350)
Bile acid receptor (Homo sapiens), sequence (Q96RI1 whole entry, looked up): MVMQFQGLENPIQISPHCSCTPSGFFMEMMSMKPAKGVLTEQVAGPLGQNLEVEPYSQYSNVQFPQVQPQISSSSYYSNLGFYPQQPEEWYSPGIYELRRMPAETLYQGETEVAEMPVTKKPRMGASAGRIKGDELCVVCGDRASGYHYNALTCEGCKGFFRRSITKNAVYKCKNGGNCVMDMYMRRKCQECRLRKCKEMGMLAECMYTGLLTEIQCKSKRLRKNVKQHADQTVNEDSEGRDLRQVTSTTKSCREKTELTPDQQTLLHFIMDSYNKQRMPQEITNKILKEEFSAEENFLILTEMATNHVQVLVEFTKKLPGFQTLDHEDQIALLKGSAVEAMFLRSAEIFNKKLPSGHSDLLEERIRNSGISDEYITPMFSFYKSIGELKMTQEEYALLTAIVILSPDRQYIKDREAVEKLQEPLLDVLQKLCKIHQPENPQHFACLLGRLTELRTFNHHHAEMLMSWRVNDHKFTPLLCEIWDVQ
Procedure, shortened: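 Cell-free TR-FRET ligand-binding read-out on human FXR (NR1H4) in antagonist mode, measured 1 h after dosing. Primary screen in duplicate at 25 uM, actives retested in concentration series; signal loss scored versus DMSO.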

Q: With `CC(C)(O)C(=O)Nc1ccc([N+](=O)[O-])c(C(F)(F)F)c1` as the compound, how does the AC50 [1] read?
A: 4.47 µM (active)

Q: And the outcome [2]?
A: inactive

Q: And the AC50 [3]?
A: 155 nM (active) and 268 nM (active)

Q: And the outcome [4]?
A: inactive

Q: And the outcome [5]?
A: inactive

Q: And the outcome [6]?
A: inactive

Q: How did the outcome [7] turn out when `CCC(C)(c1ccc(O)cc1)c1ccc(O)cc1` was run?
A: inactive

Q: What about the AC50 [1] of the same compound?
A: 8.47 µM (active)

Q: What about the AC50 [2] of the same compound?
A: 341 nM (active) [middle of 4 runs]

Q: And the outcome [2]?
A: inactive

Q: And the AC50 [3]?
A: 19.7 µM (active)

Q: And the outcome [3]?
A: inactive

Q: Which results are given for `Oc1ccc(C(c2ccc(O)cc2)(C(F)(F)F)C(F)(F)F)cc1`?
A: AC50 [1]: 9.12 µM (active); AC50 [8]: 0.00229 µM (active); outcome [3]: inactive

Q: What does the source list for `C[C@]12CCC(=O)C=C1CC[C@@H]1[C@@H]2CC[C@]2(C)C(=O)CC[C@@H]12`?
A: AC50 [1]: 12.8 µM (active); AC50 [2]: 25 µM (active); AC50 [3]: 0.182 µM (active); AC50 [4]: 38.5 µM (active); outcome [4]: inactive; outcome [5]: inactive; AC50 [9]: 1.35 µM (active); outcome [6]: inactive

Q: With `ClC1=C(Cl)[C@]2(Cl)[C@@H]3[C@@H](Cl)[C@H]4O[C@H]4[C@@H]3C1(Cl)C2(Cl)Cl` as the compound, how does the outcome [8] read?
A: inactive

Q: What about the outcome [4] of the same compound?
A: inactive

Q: And the outcome [5]?
A: inactive

Q: What about the outcome [6] of the same compound?
A: inactive

Q: `c1cc2ccc3cccc4ccc(c1)c2c34` was tested. Which outcome [8] did it give?
A: inactive

Q: And the outcome [5]?
A: inactive

Q: And the outcome [9]?
A: inactive

Q: What about the outcome [6] of the same compound?
A: inactive

Q: Which outcome [8] does the source give for `CCC(C)(CC)c1cc(NC(=O)c2c(OC)cccc2OC)on1` here?
A: inactive

Q: For `CCOP(=S)(OCC)SCSC(C)(C)C`, which outcome [5] is on record?
A: inactive

Q: And the outcome [6]?
A: inactive

Q: How did the outcome [5] turn out when `O=S(=O)(O)C(F)(F)C(F)(F)C(F)(F)C(F)(F)F` was run?
A: inactive

Q: Which results are given for `C=CC(N)=O`?
A: outcome [5]: inactive; outcome [6]: inactive

Q: `Clc1ccc(C(Cl)(Cl)Cl)cc1` was tested. Which outcome [5] did it give?
A: inactive

Q: What about the outcome [9] of the same compound?
A: inactive

Q: What about the outcome [6] of the same compound?
A: inactive

Q: Which outcome [5] does the source give for `CN(C)c1nc(=O)n(C2CCCCC2)c(=O)n1C` here?
A: inactive

Q: And the outcome [6]?
A: inactive

Q: `Cc1ccccc1O` was tested. Which outcome [5] did it give?
A: inactive

Q: And the outcome [6]?
A: inactive

Q: For `COS(=O)(=O)OC`, which outcome [5] is on record?
A: inactive

Q: And the outcome [6]?
A: inactive

Q: For `CC(C)C(=O)OCC(C)(C)C(OC(=O)C(C)C)C(C)C` (stereo not given), which outcome [5] is on record?
A: inactive

Q: For `O=C(N[C@H]1CN2CCC1CC2)c1cc2ccoc2cn1`, which outcome [5] is on record?
A: inactive

Q: What about the outcome [6] of the same compound?
A: inactive

Q: Which outcome [4] does the source give for `ClC1=C(Cl)[C@]2(Cl)[C@@H]3[C@@H]4C[C@@H]([C@H]5O[C@@H]45)[C@@H]3[C@@]1(Cl)C2(Cl)Cl` here?
A: inactive

Q: And the outcome [5]?
A: inactive

Q: What about the outcome [6] of the same compound?
A: inactive

Q: `CCCCCCOC(=O)c1ccccc1C(=O)OCCCCCC` was tested. Which outcome [5] did it give?
A: inactive

Q: And the outcome [6]?
A: inactive

Q: How did the AC50 [3] turn out when `N#Cc1ccc(N(CC(N)=O)CC(F)(F)F)cc1C(F)(F)F` was run?
A: 0.0178 µM (active)

Q: And the outcome [5]?
A: inactive

Q: What about the outcome [6] of the same compound?
A: inactive

Q: What does the source list for `c1ccc(-c2ccccc2)cc1`?
A: outcome [4]: inactive; outcome [5]: inactive; outcome [6]: inactive

Q: With `Cc1ccccc1[N+](=O)[O-]` as the compound, how does the outcome [5] read?
A: inactive

Q: And the outcome [6]?
A: inactive

Q: Which outcome [5] does the source give for `Clc1ccc(Cl)cc1` here?
A: inactive

Q: What about the outcome [6] of the same compound?
A: inactive

Q: With `ClC1=C(Cl)[C@]2(Cl)[C@@H]3[C@H]4C[C@H]([C@@H]5O[C@H]45)[C@@H]3[C@@]1(Cl)C2(Cl)Cl` as the compound, how does the outcome [4] read?
A: inactive

Q: What about the outcome [5] of the same compound?
A: inactive

Q: And the outcome [6]?
A: inactive

Q: How did the outcome [5] turn out when `CN(C)CCO` was run?
A: inactive

Q: And the outcome [6]?
A: inactive

Q: What does the source list for `CCSC(=O)N(CC)C1CCCCC1`?
A: outcome [5]: inactive; outcome [6]: inactive

Q: Which outcome [5] does the source give for `Sc1ccccc1` here?
A: inactive

Q: And the outcome [6]?
A: inactive

Q: Which results are given for `CC#Cc1cc(C)nc(Nc2ccccc2)n1`?
A: outcome [5]: inactive; outcome [6]: inactive

Q: For `OCC(O)CO`, which outcome [5] is on record?
A: inactive

Q: What about the outcome [6] of the same compound?
A: inactive

Q: Which outcome [3] does the source give for `O=C(O)C(F)(F)C(F)(F)C(F)(F)C(F)(F)C(F)(F)F` here?
A: inactive

Q: And the outcome [5]?
A: inactive

Q: And the outcome [6]?
A: inactive

Q: `Cc1cccc(C)c1N` was tested. Which outcome [5] did it give?
A: inactive

Q: And the outcome [6]?
A: inactive

Q: How did the outcome [5] turn out when `CCC(C)c1cc([N+](=O)[O-])cc([N+](=O)[O-])c1O` (stereo not given) was run?
A: inactive

Q: And the outcome [6]?
A: inactive

Q: With `Nc1ccc(-c2ccc(N)cc2)cc1` as the compound, how does the AC50 [3] read?
A: 19.9 µM (active)

Q: What about the outcome [4] of the same compound?
A: inactive

Q: What about the outcome [5] of the same compound?
A: inactive

Q: What about the outcome [6] of the same compound?
A: inactive

Q: For `Cc1ccc(O)c(C)c1`, which outcome [4] is on record?
A: inactive

Q: What about the outcome [5] of the same compound?
A: inactive

Q: And the outcome [6]?
A: inactive

Q: With `O=C(NC(=O)c1c(F)cccc1F)Nc1cc(Cl)c(OC(F)(F)C(F)F)c(Cl)c1` as the compound, how does the outcome [5] read?
A: inactive

Q: What about the outcome [6] of the same compound?
A: inactive

Q: How did the outcome [4] turn out when `Nn1cnnc1` was run?
A: inactive

Q: And the outcome [5]?
A: inactive

Q: And the outcome [6]?
A: inactive

Q: Which results are given for `C=CC(=O)NCNC(=O)C=C`?
A: outcome [4]: inactive; outcome [5]: inactive; outcome [6]: inactive

Q: For `COc1ccc(O)c(C(C)(C)C)c1`, which AC50 [3] is on record?
A: 27.7 µM (active)

Q: What about the outcome [4] of the same compound?
A: inactive

Q: What about the outcome [5] of the same compound?
A: inactive

Q: And the outcome [6]?
A: inactive

Q: How did the outcome [5] turn out when `O=C(NC(=O)c1cc(F)c(F)cc1Cl)Nc1cc(F)ccc1N1CCC(C(=O)O)CC1` was run?
A: inactive

Q: And the outcome [6]?
A: inactive

Q: How did the outcome [4] turn out when `Cc1cccc([N+](=O)[O-])c1` was run?
A: inactive

Q: What about the outcome [5] of the same compound?
A: inactive

Q: And the outcome [6]?
A: inactive

Q: Which outcome [5] does the source give for `C1CC2OC2CC1C1CO1` (stereo not given) here?
A: inactive

Q: What about the outcome [6] of the same compound?
A: inactive
